In the supplement of paper PMC10849652:
The full data set covers some 8,800 targets. This sample favours those with a hit. About 0.5% of all pairs of compound and target were hits.

Key:
Assay in all cases: log2 fold change, soluble protein after heating vs DMSO (PISA); higher = thermal stabilisation; K562 lysate, 10 uM; active = over 0.2 and 3.5 SD of the protein, either way, in both replicates (recomputed)
alvocidib = compound: CN1CC[C@H](c2c(O)cc(O)c3c(=O)cc(-c4ccccc4Cl)oc23)[C@H](O)C1 [alvocidib]
Outline: (§1)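 To prepare the extract, K562 pellets were dounce-homogenised in PBS pH 7.4 with 1 mM MgCl2, giving crude material at 1 mg/mL protein. This was treated with 10 μM compound for 30 min, then heated in aliquots for 3 min over 48°C-58°C before pooling and addition of NP-40 to 0.5% at 4°C. Centrifugation at 21,000xg for 90 min left soluble protein in the supernatant, which TMTpro 16plex LC-MS/MS quantified with equalised channel sums. Results are log-two fold changes in thermal stability compared with solvent controls, from duplicates.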

[1] = compound: CNC(=O)C1=CC=CC=C1NC2=NC(=NC=C2Cl)NC3=C(C=C(C=C3)N4CCOCC4)OC
Outline: as §1

defactinib = compound: CNC(=O)c1ccc(Nc2ncc(C(F)(F)F)c(NCc3nccnc3N(C)S(C)(=O)=O)n2)cc1 [defactinib]
Outline: as §1

[2] = compound: CNc1nc(-c2ccc3c(N)n[nH]c3c2)cc(N2C[C@@H](C(=O)NC3CCCCC3)CC[C@H]2C)n1
Outline: as §1

encorafenib = compound: COC(=O)N[C@@H](C)CNc1nccc(-c2cn(C(C)C)nc2-c2cc(Cl)cc(NS(C)(=O)=O)c2F)n1 [encorafenib]
Outline: as §1

[3] = compound: COC(=O)[C@H](CCSC)NC(=O)C1=C(C=C(C=C1)NC[C@H](CS)N)C2=CC=CC=C2
Outline: as §1

alisertib = compound: COc1cc(Nc2ncc3c(n2)-c2ccc(Cl)cc2C(c2c(F)cccc2OC)=NC3)ccc1C(=O)O [alisertib]
Outline: as §1

[4] = compound: COc1cc2nc(-c3cc(F)ccc3O)nc(N[C@@H]3CNC[C@H]3C(C)(C)O)c2cc1OC
Outline: as §1

gefitinib = compound: COc1cc2ncnc(Nc3ccc(F)c(Cl)c3)c2cc1OCCCN1CCOCC1 [gefitinib]
Outline: as §1

lapatinib = compound: CS(=O)(=O)CCNCc1ccc(-c2ccc3ncnc(Nc4ccc(OCc5cccc(F)c5)c(Cl)c4)c3c2)o1 [lapatinib]
Outline: as §1

pictilisib = compound: CS(=O)(=O)N1CCN(Cc2cc3nc(-c4cccc5[nH]ncc45)nc(N4CCOCC4)c3s2)CC1 [pictilisib]
Outline: as §1

crizotinib = compound: C[C@@H](Oc1cc(-c2cnn(C3CCNCC3)c2)cnc1N)c1c(Cl)ccc(F)c1Cl [crizotinib]
Outline: as §1

[5] = compound: C[C@H](C1=CC=C(C=C1)C(=O)NC2=C3C=CNC3=NC=C2)N
Outline: as §1

duvelisib = compound: C[C@H](Nc1ncnc2nc[nH]c12)c1cc2cccc(Cl)c2c(=O)n1-c1ccccc1 [duvelisib]
Outline: as §1

gandotinib = compound: Cc1cc(Nc2cc(CN3CCOCC3)c3nc(C)c(Cc4ccc(Cl)cc4F)n3n2)n[nH]1 [gandotinib]
Outline: as §1

tozasertib = compound: Cc1cc(Nc2cc(N3CCN(C)CC3)nc(Sc3ccc(NC(=O)C4CC4)cc3)n2)n[nH]1 [tozasertib]
Outline: as §1

doramapimod = compound: Cc1ccc(-n2nc(C(C)(C)C)cc2NC(=O)Nc2ccc(OCCN3CCOCC3)c3ccccc23)cc1 [doramapimod]
Outline: as §1

bafetinib = compound: Cc1ccc(NC(=O)c2ccc(CN3CC[C@H](N(C)C)C3)c(C(F)(F)F)c2)cc1Nc1nccc(-c2cncnc2)n1 [bafetinib]
Outline: as §1

[6] = compound: Cc1cccc(CC(=O)N2CCc3c2ccc(-c2cn(C)c4ncnc(N)c24)c3F)n1
Outline: as §1

Tubastatin A = compound: CN1CCc2c(c3ccccc3n2Cc2ccc(C(=O)NO)cc2)C1 [Tubastatin A]
Outline: as §1

Measured: log2 fold change

RXRB isoform 3 (UniProt P28702)
Sequence of UniProt P28702 (P28702 whole entry, looked up): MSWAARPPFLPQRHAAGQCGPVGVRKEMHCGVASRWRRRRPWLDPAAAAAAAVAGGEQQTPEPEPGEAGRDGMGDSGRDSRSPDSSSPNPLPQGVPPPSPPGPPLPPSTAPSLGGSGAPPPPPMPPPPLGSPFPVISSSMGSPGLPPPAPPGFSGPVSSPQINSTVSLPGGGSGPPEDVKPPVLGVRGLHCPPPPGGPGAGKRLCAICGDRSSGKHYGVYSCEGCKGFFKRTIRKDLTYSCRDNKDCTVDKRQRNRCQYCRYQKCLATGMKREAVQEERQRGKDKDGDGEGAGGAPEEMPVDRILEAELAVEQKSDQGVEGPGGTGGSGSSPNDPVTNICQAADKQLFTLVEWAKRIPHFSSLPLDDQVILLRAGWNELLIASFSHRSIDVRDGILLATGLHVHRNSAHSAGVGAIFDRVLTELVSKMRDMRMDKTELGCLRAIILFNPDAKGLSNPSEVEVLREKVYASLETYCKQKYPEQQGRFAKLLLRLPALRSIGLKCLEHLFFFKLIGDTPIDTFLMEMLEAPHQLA
inactive: alvocidib 0.008 | [1] 0.126 | defactinib 0.05 | [2] -0.003 | encorafenib 0.066 | [3] -0.042 | alisertib -0.044 | [4] 0.073 | gefitinib 0.047 | lapatinib 0.085 | pictilisib -0.096 | crizotinib -0.011 | [5] 0.046 | duvelisib -0.051 | gandotinib -0.074 | tozasertib 0.006 | doramapimod -0.091 | bafetinib -0.11 | [6] 0.023

RAD17 (UniProt O75943)
Sequence of UniProt O75943 (O75943 whole entry, looked up): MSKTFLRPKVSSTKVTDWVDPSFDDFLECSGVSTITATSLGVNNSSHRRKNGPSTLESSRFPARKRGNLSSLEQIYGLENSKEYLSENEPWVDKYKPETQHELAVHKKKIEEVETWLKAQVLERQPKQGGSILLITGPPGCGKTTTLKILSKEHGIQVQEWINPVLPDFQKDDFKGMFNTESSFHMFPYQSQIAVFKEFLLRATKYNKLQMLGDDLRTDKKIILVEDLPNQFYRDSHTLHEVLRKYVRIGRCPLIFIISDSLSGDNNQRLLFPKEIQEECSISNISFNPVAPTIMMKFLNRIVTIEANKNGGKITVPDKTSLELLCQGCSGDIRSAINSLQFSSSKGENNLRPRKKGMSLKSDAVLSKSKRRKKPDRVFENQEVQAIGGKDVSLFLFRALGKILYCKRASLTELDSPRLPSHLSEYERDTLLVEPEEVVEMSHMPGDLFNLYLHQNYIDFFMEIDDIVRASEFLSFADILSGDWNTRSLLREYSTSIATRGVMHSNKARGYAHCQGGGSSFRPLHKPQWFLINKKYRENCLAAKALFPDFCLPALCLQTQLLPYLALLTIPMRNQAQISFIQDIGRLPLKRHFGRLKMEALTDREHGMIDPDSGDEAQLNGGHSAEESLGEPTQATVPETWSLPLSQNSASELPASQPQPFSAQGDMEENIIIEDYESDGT
inactive: alvocidib -0.24 | Tubastatin A -0.041 | defactinib 0.111 | [2] 0.154 | encorafenib 0.094 | [3] 0.026 | alisertib 0.029 | gefitinib 0.022 | pictilisib -0.019 | crizotinib -0.01 | [5] 0.021 | duvelisib -0.027 | gandotinib -0.194 | tozasertib 0.005 | doramapimod -0.015 | bafetinib 0 | [6] -0.055

RBM4 isoform 3 (UniProt Q9BWF3)
Sequence of UniProt Q9BWF3 (Q9BWF3 whole entry, looked up): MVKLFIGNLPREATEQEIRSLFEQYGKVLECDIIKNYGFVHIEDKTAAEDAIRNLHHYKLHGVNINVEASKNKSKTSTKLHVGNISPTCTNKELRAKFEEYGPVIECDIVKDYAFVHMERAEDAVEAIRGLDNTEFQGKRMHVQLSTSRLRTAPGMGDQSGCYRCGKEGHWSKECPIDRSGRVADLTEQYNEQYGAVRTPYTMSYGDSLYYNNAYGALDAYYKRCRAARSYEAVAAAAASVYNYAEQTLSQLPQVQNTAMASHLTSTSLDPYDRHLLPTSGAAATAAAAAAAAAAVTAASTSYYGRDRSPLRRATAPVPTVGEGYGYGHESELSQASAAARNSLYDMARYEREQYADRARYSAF
inactive: crizotinib 0.114 | doramapimod 0.016

RAP1B (UniProt F5GZG1)
inactive: alvocidib -0.118 | [1] 0.01 | defactinib -0.05 | [2] -0.104 | encorafenib 0.056 | [3] 0.124 | alisertib 0.059 | [4] 0.002 | gefitinib 0.071 | lapatinib 0.003 | pictilisib 0.02 | crizotinib -0.022 | [5] -0.313 | duvelisib 0.016 | gandotinib 0.127 | tozasertib 0.103 | doramapimod -0.115 | bafetinib -0.098 | [6] 0.201
